A selection: hits, their analogues and other compounds. The true share with any hit is near 7.8%.
Vaccinia mCherry = qHTS for Stage-Specific Inhibitors of Vaccinia Orthopoxvirus: mCherry Reporter Primary qHTS; Vaccinia virus mCherry reporter infection, fluorescence; Potency, µM (doses to about 36.5 µM), inactives show top-dose activity change, negative = inhibition, hits mostly inhibitors; 310,000 compounds, 0.63% hits; AID 720579, 2013; calls by dose curve; tested in A549 cells; also: potency is read from the fitted curve at half-maximal effect; nearly all actives have a fitted effect of over 35% in size
HCV inh = qHTS Assay for Inhibitors of Hepatitis C Virus (HCV); 340,000 compounds, 3.4% hits; Potency, µM (top dose mostly 41.8 µM), for the others: at the highest dose activity change, negative = inhibition, most hits filed as inhibitors; Huh7.5.1 HCVcc-Cre infection, luciferase reporter, 44 h; active = well fitted inhibition curve with a large enough effect; inconclusive = small, poorly fitted or top-dose-only effect, or another doubt; inactive = no such curve, though single readings can be large or run the other way; also: potency is read from the fitted curve at half-maximal effect
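Reporter virus HCVcc-Cre (~0.5 moi) infects cells exposed to compound; seeding density 1,000 cells/well with 4 h settling beforehand. Luminescence, 15 sec read, taken 44 h post-infection following a 15 min RT substrate incubation.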
MARV entry inh = qHTS for inhibitors of binding or entry into cells for Marburg Virus; Marburg virus pseudotyped entry inhibition, cell reporter; Potency, µM (top dose mostly 37.8 µM), for the others: at the top dose activity change, negative = inhibition, most hits filed as inhibitors; 300,000 compounds, 1.8% hits; calls by dose curve; tested in HEK293 cells; also: potency is read from the fitted curve at half-maximal effect
LASV entry inh = qHTS for Inhibitors of binding or entry into cells for Lassa Virus. Potency, µM (titrated, usually from 37.9 µM), inactives show top-dose activity change, negative = inhibition, most hits filed as inhibitors. Lassa virus pseudotype entry inhibition, cell reporter. 300,000 compounds, 1.2% hits; calls by dose curve; tested in HEK293 cells; also: potency is read from the fitted curve at half-maximal effect; nearly all actives have a fitted effect of over 50% in size
HCMV inh = qHTS Assay for inhibitors of the human cytomegalovirus (HCMV); HFF cells, HCMV-luciferase reporter, 72 h; stronger effect = lower value; activity change, negative = inhibition, % at 57.5 µM; 410,000 compounds, 4.5% hits; AID 1259415, 2018; in the data active = activity change below about -60%; inconclusive = no clear call, values can overlap the other calls; inactive = above about -39%
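Two-dose cell screen: HFF monolayers treated with compounds and infected with luciferase-expressing HCMV at 1 PFU/cell, 72 h at 37C, then lysed for luciferase measurement.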
VACV Venus inh = qHTS for Stage-Specific Inhibitors of Vaccinia Orthopoxvirus: Venus Reporter Primary qHTS. Vaccinia virus Venus reporter expression, fluorescence. Potency, µM (top dose mostly 36.5 µM), for inactives: top-dose activity change, negative = inhibition, hits mostly inhibitors. 330,000 compounds, 0.46% hits; calls by dose curve; tested in A549 cells; also: potency is read from the fitted curve at half-maximal effect; nearly all actives have a fitted effect of over 30% in size
Active calls of the source: *; [ ] = another dose, or the depositor's remark. % is scaled to controls: 0 for no effect and ±100 for the full control effect.

Results for COCC(C)n1c(SCc2cc(C(=O)OC)c(C)o2)nc2ccccc2c1=O (stereo not drawn) ?
Vaccinia mCherry: -1.1%; HCV inh: 11.2µM*; MARV entry inh: inconclusive; LASV entry inh: inconclusive; HCMV inh: -32.0; VACV Venus inh: -14.8%

Results for CC1=CC(C)(C)N(S(=O)(=O)c2ccc(C)cc2)c2ccc(C)cc21 ?
Vaccinia mCherry: -24.6%; HCV inh: 25.5%; MARV entry inh: inconclusive; LASV entry inh: -21.3%; HCMV inh: -73.8*; VACV Venus inh: inconclusive

How did NS(=O)(=O)c1ccc(NC(=O)CN2C(=O)COc3ccc(Cl)cc32)cc1 do in these assays?
Vaccinia mCherry: inconclusive; MARV entry inh: 11.2%[46.1 µM]; LASV entry inh: -26.2%[46.1 µM]; HCMV inh: -28.1; VACV Venus inh: -15.2%

Results for C#Cc1cccc(C(=O)NCc2nc(-c3ccccc3NC(C)=O)oc2C)c1 ?
Vaccinia mCherry: -12.4%; VACV Venus inh: -11.2%

What do the screens show for `CCOc1cc2c3c(c1)C(C)=CC(C)(C)N3C(=O)C2=O`?
HCV inh: -22.6%; HCMV inh: -62.8*

How did CCOC(=O)C(=O)C1=C(N2CCOCC2)/C(=C\c2cccc([N+](=O)[O-])c2)CC1 do in these assays?
Vaccinia mCherry: inactive; HCV inh: 24.5%; MARV entry inh: 21.0%; LASV entry inh: 16.1%; HCMV inh: -71.9*; VACV Venus inh: -13.7%

What do the screens show for `COc1ccccc1Nc1cc(C(=O)NCCCN(C)c2ccccc2)c2ccccc2n1`?
Vaccinia mCherry: -23.3%; LASV entry inh: inconclusive; HCMV inh: 14.7; VACV Venus inh: -13.6%

How did CCOc1cc(N2CCOCC2)c(OCC)cc1NC(=O)c1cc(C)cc(C)c1 do in these assays?
Vaccinia mCherry: -3.9%; HCV inh: 3.55µM*; MARV entry inh: -12.5%[46.1 µM]; LASV entry inh: inconclusive; HCMV inh: -24.5; VACV Venus inh: -4.5%

What do the screens show for `O=C1CN(C(=O)Cc2ccc(F)cc2)C(c2ccccc2)c2cc(Cl)ccc2N1` (stereo not drawn)?
Vaccinia mCherry: -7.7%; MARV entry inh: -22.9%[46.1 µM]; LASV entry inh: inconclusive; HCMV inh: -2.2; VACV Venus inh: -3.5%

How did O=C(O)/C=C\c1cnc[nH]1 do in these assays?
MARV entry inh: 4.4%

How did CC(C)c1ccc(N2C(=O)N(Cc3cccc([N+](=O)[O-])c3)c3ccccc3S2(=O)=O)cc1 do in these assays?
Vaccinia mCherry: 2.7%; LASV entry inh: 2.6%[46.1 µM]; HCMV inh: -34.1; VACV Venus inh: -6.0%

Results for COc1ccccc1NC(=O)COC(=O)c1cc(C)oc1C ?
Vaccinia mCherry: inactive; HCV inh: -22.0%; MARV entry inh: 0.5%[46.1 µM]; LASV entry inh: -0.4%[46.1 µM]; HCMV inh: -79.2*; VACV Venus inh: -9.9%

What do the screens show for `CSc1ccc2nnc(-c3ccc(C)cc3)n2n1`?
Vaccinia mCherry: 25.2%; VACV Venus inh: -9.9%

What do the screens show for `Cc1cc(/C=C(\C#N)C(N)=O)c(C)n1-c1ccc(N2CCOCC2)c([N+](=O)[O-])c1`?
Vaccinia mCherry: inconclusive; HCV inh: inconclusive; MARV entry inh: inconclusive; LASV entry inh: -22.7%; HCMV inh: -74.7*; VACV Venus inh: -15.5%

Results for CC(C)c1nnc(NC(=O)c2nc(SCc3ccc(F)cc3)ncc2Cl)s1 ?
Vaccinia mCherry: -0.7%; MARV entry inh: 29.3%[46.1 µM]; LASV entry inh: 9.4%[46.1 µM]; HCMV inh: 3.9; VACV Venus inh: 8.5%

Results for Cc1ccc(S(=O)(=O)c2nnn3c2nc(NC2CCCCCC2)c2sccc23)cc1C ?
Vaccinia mCherry: -17.4%; LASV entry inh: -22.4%[46.1 µM]; HCMV inh: -19.8; VACV Venus inh: inconclusive

What do the screens show for `Cc1ccc(N(C)C(=O)CN2C(=O)CCc3cc(S(=O)(=O)N4CCOCC4)ccc32)cc1`?
Vaccinia mCherry: -6.1%; LASV entry inh: 22.7%[46.1 µM]; HCMV inh: 10.2; VACV Venus inh: -1.4%

Results for Cc1ccc(C)c(N2CCN(CCCNC(=O)Cn3cccc3C(=O)c3ccccc3C)CC2)c1 ?
Vaccinia mCherry: inconclusive; HCV inh: 11.2µM*; MARV entry inh: inconclusive; LASV entry inh: inconclusive; HCMV inh: -94.1*; VACV Venus inh: inconclusive

What do the screens show for `CC(C)N(Cc1nc(-c2ccc(Cl)cc2)no1)C(=O)c1ccco1`?
Vaccinia mCherry: -10.5%; MARV entry inh: -3.1%[46.1 µM]; LASV entry inh: -1.8%[46.1 µM]; HCMV inh: -27.7; VACV Venus inh: 2.3%

Results for COc1cc(CNc2ccc3[nH]c(=O)[nH]c3c2)ccc1OCc1cccc(C)c1 ?
Vaccinia mCherry: inconclusive; HCV inh: 6.31µM*; MARV entry inh: -20.1%; LASV entry inh: inconclusive; HCMV inh: -66.1*; VACV Venus inh: inconclusive

What do the screens show for `CCc1nn2c(=O)cc(COC(=O)c3ccccc3NC(=O)COc3ccc(F)cc3)nc2s1`?
Vaccinia mCherry: -14.6%; LASV entry inh: 10.6%[46.1 µM]; HCMV inh: inconclusive; VACV Venus inh: -14.0%

How did Clc1ccc(CN2CCC(c3nc4ccc(Cl)cc4[nH]3)CC2)cc1 do in these assays?
Vaccinia mCherry: -26.0%; HCV inh: inconclusive; MARV entry inh: 11.2µM*; LASV entry inh: inconclusive; HCMV inh: -65.5*; VACV Venus inh: inconclusive

How did COc1ccc(N=C2NN=C(c3c(C)[nH]c4ccccc34)CS2)cc1 do in these assays?
Vaccinia mCherry: -26.0%; HCV inh: inconclusive; MARV entry inh: 11.2µM*; LASV entry inh: inconclusive; HCMV inh: inconclusive; VACV Venus inh: -18.6%

What do the screens show for `Cc1ccc(Cl)cc1N1CCN(C(=O)c2ccc(CS(=O)(=O)c3ccccc3C)o2)CC1`?
Vaccinia mCherry: 0.3%; MARV entry inh: inconclusive; LASV entry inh: -17.4%[46.1 µM]; HCMV inh: -14.9; VACV Venus inh: 2.8%

How did COc1cc2c(cc1OC)C1O[C@](CCCCN3C(=O)c4ccccc4C3=O)(C2)OC2=C1C(=O)CC(C)(C)C2 do in these assays?
MARV entry inh: -8.8%[14.2 µM]

What do the screens show for `CCCn1c2ccccc2c2nnc(SCC(=O)Nc3cc(C)on3)nc21`?
HCV inh: -22.9%; MARV entry inh: -3.2%; LASV entry inh: -0.8%; HCMV inh: 60.7; VACV Venus inh: 10µM*

Results for COCCCn1c(SCC(=O)Nc2ccc(OC)cc2)nc2c(sc3ccccc32)c1=O ?
Vaccinia mCherry: -5.8%; LASV entry inh: -26.8%[46.1 µM]; HCMV inh: inconclusive; VACV Venus inh: 1.6%

Results for CCc1cc(-c2n[nH]c(CCC(=O)O)c2-c2nc3ccccc3n2C)c(O)cc1O ?
Vaccinia mCherry: inactive; HCV inh: 12.8%; MARV entry inh: 5.3%[46.1 µM]; LASV entry inh: 8.8%[46.1 µM]; HCMV inh: -6.5; VACV Venus inh: -7.4%

Results for O=C(CCCN1C(=O)/C(=C/c2cccc(Br)c2)SC1=S)NCCCN1CCOCC1 ?
Vaccinia mCherry: 70.5%; HCV inh: -14.4%; MARV entry inh: inconclusive; LASV entry inh: -9.2%[46.1 µM]; HCMV inh: -90.2*; VACV Venus inh: 410.0%

What do the screens show for `CC(CCCN1CCCC1)Nc1ccnc2cc(Cl)ccc12` (stereo not drawn)?
Vaccinia mCherry: inconclusive; HCV inh: inconclusive; MARV entry inh: 3.55µM*; LASV entry inh: 5.4%[46.1 µM]; HCMV inh: inconclusive; VACV Venus inh: -8.0%
